# PubChem BioAssay
# For some assays here: Results with a measured potency or affinity are listed apart. The source made the active and inactive calls. Unless noted, how the calls were made is not given here.
# Key:
# [1] = antimalarial activity against Dd2 strain (AID 2302;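 active means growth inhibition above 50% at the single 2 µM test dose, taken to imply half-maximal potency below 2 µM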;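 further: 0% = DMSO untreated growth and 100% = chloroquine plus artemisinin killed control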); settings: P. falciparum Dd2 in RBCs, LDH growth readout, 72 h; at 2 µM; active compounds read high
# [2] = human hepatoma cell viability loss – ATP luminescence, cytotoxicity control for P. falciparum antimalarial project, primary screen (AID 2303;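 active means inhibition above 50%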;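 further: 0% = DMSO wells and 100% = digitonin-killed cells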); settings: HepG2 viability, 24-48 h, at 10 µM, active compounds read high
# [3] = target: L-lactate dehydrogenase (Plasmodium falciparum (isolate CDC / Honduras)) (UniProt Q27743); experiment: PfLDH activity inhibition – cell lysate, 3D7 strain, counter-screen for P. falciparum growth inhibition project (AID 2304);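 further: 0% = vehicle and 100% = reference inhibitor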; settings: P. falciparum 3D7 crude extract, LDH APAD/NBT absorbance; at 2 µM; active compounds read high
# [4] = inhibition of 3D7 malaria parasite growth – strain 3D7 (AID 2306);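 further: 0% = DMSO wells and 100% = chloroquine plus artemisinin control wells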; settings: P. falciparum 3D7 erythrocytic growth, LDH absorbance, 72 h; at 2 µM; active compounds read high
# [5] = target: Calcium-dependent protein kinase 1 (Plasmodium falciparum (isolate 3D7)) (UniProt P62344); experiment: PfCDPK1 kinase inhibitors, biochemical, TCAMS library (AID 1159585; cut-off not given, nearly all actives have IC50 up to about 0.98 µM;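 further: inhibitors leave more ATP so luminescence rises with inhibition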); settings: recombinant PfCDPK1, Kinase-Glo ATP depletion luminescence
# [6] = target: Plasmodium falciparum protein kinase 6 (PK6, PF3D7_1337100) (UniProt Q8IDW1); experiment: PfPK6 kinase inhibitors, biochemical, TCAMS library (AID 1159586); settings: recombinant PfPK6, Kinase-Glo ATP depletion luminescence
# [7] = target: Protein kinase 7 (PK7), Plasmodium falciparum 3D7 (PF3D7_0213400) (UniProt Q7YTF7); experiment: inhibition of Plasmodium PK7 catalytic activity – biochemical, TCAMS antimalarial set, Kinase-Glo luminescence (AID 1159587); settings: recombinant PfPK7, Kinase-Glo ATP depletion luminescence
# [8] = target: Calcium-dependent protein kinase 4 (Plasmodium falciparum (isolate 3D7)) (UniProt Q8IBS5); experiment: PfCDPK4 kinase inhibitors, biochemical, TCAMS library (AID 1159588; cut-off not given, nearly all actives have IC50 up to about 0.91 µM); settings: recombinant PfCDPK4, Kinase-Glo ATP depletion luminescence
# Sequence of Calcium-dependent protein kinase 4 (Plasmodium falciparum (isolate 3D7)) (Q8IBS5 whole entry, looked up): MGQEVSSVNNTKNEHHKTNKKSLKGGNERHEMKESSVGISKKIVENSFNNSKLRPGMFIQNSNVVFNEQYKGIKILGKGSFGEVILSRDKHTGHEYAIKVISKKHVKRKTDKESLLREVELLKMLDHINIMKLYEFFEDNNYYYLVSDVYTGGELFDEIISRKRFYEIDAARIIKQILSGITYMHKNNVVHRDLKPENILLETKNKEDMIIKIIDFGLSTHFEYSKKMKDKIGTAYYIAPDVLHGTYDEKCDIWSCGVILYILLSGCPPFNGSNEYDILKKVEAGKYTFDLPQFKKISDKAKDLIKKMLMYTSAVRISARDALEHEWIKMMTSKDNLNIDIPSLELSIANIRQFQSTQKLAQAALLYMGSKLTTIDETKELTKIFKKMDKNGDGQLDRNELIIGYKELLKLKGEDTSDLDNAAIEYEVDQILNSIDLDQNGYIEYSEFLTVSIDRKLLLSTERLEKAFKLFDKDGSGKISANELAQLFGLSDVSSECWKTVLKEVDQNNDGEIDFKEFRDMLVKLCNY
# Sequence of Plasmodium falciparum protein kinase 6 (PK6, PF3D7_1337100) (Q8IDW1 1-305): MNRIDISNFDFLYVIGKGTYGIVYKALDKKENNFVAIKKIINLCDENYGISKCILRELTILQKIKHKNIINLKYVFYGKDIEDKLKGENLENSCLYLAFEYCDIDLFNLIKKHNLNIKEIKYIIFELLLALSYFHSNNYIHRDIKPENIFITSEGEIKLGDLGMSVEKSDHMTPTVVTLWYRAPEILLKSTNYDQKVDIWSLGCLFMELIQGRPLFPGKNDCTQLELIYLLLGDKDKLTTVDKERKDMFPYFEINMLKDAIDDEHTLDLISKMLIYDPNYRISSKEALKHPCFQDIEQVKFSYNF
# Sequence of Calcium-dependent protein kinase 1 (Plasmodium falciparum (isolate 3D7)) (P62344 whole entry, looked up): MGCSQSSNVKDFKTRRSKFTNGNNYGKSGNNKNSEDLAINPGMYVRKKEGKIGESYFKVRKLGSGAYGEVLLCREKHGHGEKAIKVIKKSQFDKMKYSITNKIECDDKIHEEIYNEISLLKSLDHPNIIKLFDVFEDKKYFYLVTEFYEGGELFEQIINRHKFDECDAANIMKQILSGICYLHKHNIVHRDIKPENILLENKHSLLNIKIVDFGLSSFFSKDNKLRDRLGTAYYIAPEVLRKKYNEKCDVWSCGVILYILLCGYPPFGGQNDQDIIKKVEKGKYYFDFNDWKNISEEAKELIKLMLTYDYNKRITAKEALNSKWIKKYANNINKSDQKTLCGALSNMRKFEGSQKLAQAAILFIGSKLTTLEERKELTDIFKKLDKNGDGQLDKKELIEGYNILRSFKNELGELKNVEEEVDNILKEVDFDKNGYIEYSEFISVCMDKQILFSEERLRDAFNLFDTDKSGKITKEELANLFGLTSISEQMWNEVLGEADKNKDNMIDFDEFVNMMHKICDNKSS
# Sequence of Protein kinase 7 (PK7), Plasmodium falciparum 3D7 (PF3D7_0213400) (Q7YTF7 1-343): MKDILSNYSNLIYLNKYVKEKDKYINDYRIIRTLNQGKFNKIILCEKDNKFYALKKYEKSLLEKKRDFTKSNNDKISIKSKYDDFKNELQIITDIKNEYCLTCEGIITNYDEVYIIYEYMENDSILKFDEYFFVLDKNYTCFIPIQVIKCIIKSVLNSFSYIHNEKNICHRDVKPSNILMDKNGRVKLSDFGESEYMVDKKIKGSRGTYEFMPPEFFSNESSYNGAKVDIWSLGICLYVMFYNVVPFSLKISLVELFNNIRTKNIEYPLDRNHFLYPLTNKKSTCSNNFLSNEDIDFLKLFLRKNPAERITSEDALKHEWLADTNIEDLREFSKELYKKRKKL
# Sequence of L-lactate dehydrogenase (Plasmodium falciparum (isolate CDC / Honduras)) (Q27743 whole entry, looked up): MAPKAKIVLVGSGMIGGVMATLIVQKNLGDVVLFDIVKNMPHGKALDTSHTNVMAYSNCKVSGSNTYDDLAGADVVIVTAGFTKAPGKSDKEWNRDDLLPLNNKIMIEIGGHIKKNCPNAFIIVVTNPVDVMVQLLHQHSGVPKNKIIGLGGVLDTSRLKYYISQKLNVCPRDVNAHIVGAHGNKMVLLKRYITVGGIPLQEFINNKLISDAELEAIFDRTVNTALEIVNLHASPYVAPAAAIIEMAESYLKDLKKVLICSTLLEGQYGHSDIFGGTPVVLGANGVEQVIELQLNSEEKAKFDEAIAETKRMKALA
Compound,growth inhibition [1],inhibition [2],inhibition [3],growth inhibition [4],outcome [5],outcome [6],outcome [7],outcome [8]
Cc1cccc(CCNC(=O)c2cc(Br)cc(N3CCN(c4ccncc4)CC3)c2)c1,53% (active),48% (inactive),0% (inactive),96% (active),inactive,inactive,inactive,inactive
CC(C)c1ccc(C(NC(=O)C2CCCCC2)c2ccc3cccnc3c2O)cc1 (stereo not given),70% (active),46% (inactive),-8% (inactive),89% (active),inactive,inactive,inactive,inactive
Cc1ccc(C2CCN(CCCCNC(=O)c3ccc(NC(=O)c4ccc(Cl)cc4)cc3)CC2)c(OCC(F)(F)F)c1,84% (active),32% (inactive),-4% (inactive),99% (active),inactive,inactive,inactive,inactive
CC(=O)Nc1ccc(C(=O)Nc2cccc(-c3ccc(-c4nc5ccc(F)cc5[nH]4)s3)c2)cn1,97% (active),33% (inactive),3% (inactive),101% (active),inactive,inactive,inactive,inactive
Cc1noc(C)c1-c1cccc(CNCc2ccc(-c3cccc(-c4nc5ccc(C(F)(F)F)cc5[nH]4)c3)cc2)c1,97% (active),37% (inactive),3% (inactive),101% (active),inactive,inactive,inactive,inactive
O=C(NC1c2ccccc2Oc2ccccc21)c1ccccc1O,-3% (inactive),-3% (inactive),-1% (inactive),95% (active),inactive,inactive,inactive,inactive
COc1ccc(N(C)Cc2cnc3nc(N)nc(N)c3n2)cc1,-1% (inactive),15% (inactive),1% (inactive),98% (active),inactive,inactive,inactive,inactive
CCCN(CCC)S(=O)(=O)c1ccc(C(=O)Nc2nc3ccc(-c4cc(=O)[nH]c(Nc5ccccc5Cl)n4)cc3[nH]2)cc1,98% (active),1% (inactive),-4% (inactive),100% (active),inactive,inactive,inactive,inactive
O=C(Cn1c(CCc2cccc(F)c2F)nc(=O)c2ccccc21)N(CCCN1CCCCC1)Cc1ccc(-c2ccc(C(F)(F)F)cc2)cc1,94% (active),100% (active),-2% (inactive),103% (active),inactive,inactive,inactive,inactive
Cc1nc(C)c(CC(=O)Nc2ccc(-c3cccc(-c4nc5c(C)cccc5[nH]4)c3)cc2)s1,38% (inactive),41% (inactive),-1% (inactive),101% (active),inactive,inactive,inactive,inactive
O=C(NC1CCC(N2CCC(c3ccccc3C(F)(F)F)CC2)CC1)c1cc2ccccc2[nH]1 (stereo not given),98% (active),80% (active),-5% (inactive),100% (active),inactive,inactive,inactive,inactive
COc1ccc2nccc([C@@H](O)CN3CCC(NC(=O)C(=O)c4c[nH]c5c(C)cccc45)CC3)c2c1,94% (active),17% (inactive),-3% (inactive),102% (active),inactive,inactive,inactive,inactive
COc1ccc2c(NN=Cc3c(OC)ccc4ccccc34)cc(C)nc2c1,85% (active),7% (inactive),2% (inactive),102% (active),inactive,inactive,inactive,inactive
NCC(=O)NC12CC3CC(CC(C3)C1)C2,-4% (inactive),15% (inactive),-2% (inactive),87% (active),inactive,inactive,inactive,inactive
CCOC(=O)c1ccc(NC(=O)Nc2cccc(-c3cccc(-c4nc5ccc(F)cc5[nH]4)c3)c2)cc1,100% (active),85% (active),6% (inactive),101% (active),inactive,inactive,inactive,inactive
Cc1cc(N(CCN2CCCCC2)CCN2CCCCC2)nc(Nc2ccc(Cl)cc2)n1,79% (active),19% (inactive),-4% (inactive),101% (active),inactive,inactive,inactive,inactive
Clc1cc(Nc2ccnc3ccc(Br)cc23)ccc1Oc1ccc2ccccc2c1Cl,93% (active),5% (inactive),-5% (inactive),100% (active),inactive,inactive,inactive,inactive
COc1cccc2cc(C(=O)N[C@@H](CC(C)C)C(=O)N[C@H](/C=N/N3CCOC3=O)CC(C)C)oc12,72% (active),4% (inactive),-2% (inactive),90% (active),inactive,inactive,inactive,inactive
Fc1cccc(COc2ccc(Nc3ncnc4cc(/C=C/[C@@H]5CCCN5)sc34)cc2Cl)c1,56% (active),17% (inactive),-7% (inactive),100% (active),inactive,inactive,inactive,inactive
Clc1cc(Nc2ncnc3cc(C#C[C@H]4CCCN4)sc23)cc2[nH]c(Cc3ccccc3)nc12,57% (active),29% (inactive),1% (inactive),91% (active),inactive,inactive,inactive,inactive

Compound,growth inhibition [1],inhibition [2],inhibition [3],growth inhibition [4],outcome [5],outcome [6],outcome [7],outcome [8]
COc1ccc(CN2CCN(Cc3cc(Cl)ccc3O)CC2CCO)c(C)c1C (stereo not given),76% (active),1% (inactive),3% (inactive),94% (active),inactive,inactive,inactive,inactive
CCc1cn2c3c(cc(C(=O)N[C@@H](Cc4ccccc4)[C@H](O)CNCc4ccccc4C)cc13)N(C)S(=O)(=O)CC2,98% (active),3% (inactive),5% (inactive),98% (active),inactive,inactive,inactive,inactive
CCOC(=O)C(C)(C)Oc1ccc(CN(Cc2ccc(CC(C)C)cc2)C(=O)Nc2ccc(F)cc2F)c(OC)c1,96% (active),5% (inactive),-8% (inactive),97% (active),inactive,inactive,inactive,inactive
COc1cc(-c2nc(-c3ccccc3)c(-c3ccccc3)[nH]2)cc(OC)c1O,90% (active),5% (inactive),-2% (inactive),100% (active),inactive,inactive,inactive,inactive
O=C(Nc1cccc(-c2nn3ccccc3c2-c2ccnc(Nc3ccc(Cc4ccncc4)cc3)n2)c1)c1c(F)cccc1F,97% (active),43% (inactive),-1% (inactive),97% (active),inactive,inactive,inactive,inactive
CCOC(=O)c1c(C)n(-c2ccc(Cl)cc2)c2ccc(OC(=O)C=Cc3ccccc3)cc12,92% (active),3% (inactive),-2% (inactive),99% (active),inactive,inactive,inactive,inactive
CCOP(=O)(OCC)c1ccc(OC)c(-c2ccc[nH]2)c1,10% (inactive),-13% (inactive),-2% (inactive),95% (active),inactive,inactive,inactive,inactive
NC1CCN(CCNCc2cccc(-c3ccc(-c4nc5ccc(C(F)(F)F)cc5[nH]4)cc3)c2)C1 (stereo not given),75% (active),19% (inactive),1% (inactive),98% (active),inactive,inactive,inactive,inactive
CC(=O)N(C)C1CCN(Cc2ccc(-c3cccc(-c4nc5ccc(F)cc5[nH]4)c3)cc2)C1 (stereo not given),79% (active),28% (inactive),6% (inactive),100% (active),inactive,inactive,inactive,inactive
CN(C)CCN(C)C(=O)c1cc(-c2ccncc2)c(-c2ccc(Cl)c(O)c2)o1,34% (inactive),-11% (inactive),0% (inactive),97% (active),inactive,inactive,inactive,inactive
CC(C)OCCCNC(=O)c1nc(-c2cccc(C(F)(F)F)c2)sc1C(C)C,34% (inactive),-7% (inactive),-8% (inactive),94% (active),inactive,inactive,inactive,inactive
CN1CCc2cc(NS(=O)(=O)c3ccc(-c4ccc(Cl)cc4)cc3)c(OCCCN3CCCCC3)cc2CC1,100% (active),91% (active),0% (inactive),101% (active),inactive,inactive,inactive,inactive
COc1ccc(CNCc2ccc(-c3ccc(-c4nc5ccc(C(F)(F)F)cc5[nH]4)s3)cc2)cc1,98% (active),38% (inactive),-1% (inactive),100% (active),inactive,inactive,inactive,inactive
Cc1ccc(NC(=O)c2ccc3ncccc3c2)cc1OC1CCN(Cc2ccsc2)C1 (stereo not given),49% (inactive),5% (inactive),-3% (inactive),88% (active),inactive,inactive,inactive,inactive
CC(C)Nc1cc(C(=O)N[C@@H](Cc2ccccc2)[C@H](O)CNC2CCOCC2)c(F)c(N2CCCCS2(=O)=O)c1,98% (active),2% (inactive),-2% (inactive),98% (active),inactive,inactive,inactive,inactive
CCOC(=O)c1ccc(NC(=O)N[C@@H](Cc2ccccc2)C(=O)NC2CCN(Cc3ccc(O)cc3)C2)cc1 (stereo not given in full),2% (inactive),7% (inactive),-6% (inactive),95% (active),inactive,inactive,inactive,inactive
N#Cc1ccc2c(c1)CN(CCC1CCC(NC(=O)c3cc4cc(OC(F)(F)F)ccc4[nH]3)CC1)CC2 (stereo not given),19% (inactive),4% (inactive),4% (inactive),101% (active),inactive,inactive,inactive,inactive
O=C(/C=C/c1ccc(CNCCN2CCOCC2)cc1)NCCc1ccccc1,3% (inactive),9% (inactive),-2% (inactive),94% (active),inactive,inactive,inactive,inactive
Cc1cc(=O)[nH]c(-n2nc(C)cc2NC(=O)C2(c3ccc(Cl)cc3)CCCC2)n1,97% (active),30% (inactive),5% (inactive),96% (active),inactive,inactive,inactive,inactive
CC(C)(C)OC(=O)NCc1ccc(Nc2nnc(-c3cccc(C(=O)NCc4cc(C(F)(F)F)cc(C(F)(F)F)c4)c3)o2)cc1,13% (inactive),4% (inactive),0% (inactive),90% (active),inactive,inactive,inactive,inactive
